Rows were chosen to be rich in hits. Some 6.4% of all compounds tested hit in one or more screens of this group.
RORgamma inh = blocks mouse ROR gamma transcriptional activity; Drosophila S2 Gal4-RORgamma UAS-luciferase reporter, 20 h; AID 2551; Potency, µM (highest dose often 53.6 µM), for inactives: at the highest dose activity change, negative = inhibition, hits mostly inhibitors; actives 5.4% (n = 310,000); P51450; note: nearly all actives have a fitted effect of over 60% in size
Target sequence (P51450 whole entry, looked up, the tested form may be a part): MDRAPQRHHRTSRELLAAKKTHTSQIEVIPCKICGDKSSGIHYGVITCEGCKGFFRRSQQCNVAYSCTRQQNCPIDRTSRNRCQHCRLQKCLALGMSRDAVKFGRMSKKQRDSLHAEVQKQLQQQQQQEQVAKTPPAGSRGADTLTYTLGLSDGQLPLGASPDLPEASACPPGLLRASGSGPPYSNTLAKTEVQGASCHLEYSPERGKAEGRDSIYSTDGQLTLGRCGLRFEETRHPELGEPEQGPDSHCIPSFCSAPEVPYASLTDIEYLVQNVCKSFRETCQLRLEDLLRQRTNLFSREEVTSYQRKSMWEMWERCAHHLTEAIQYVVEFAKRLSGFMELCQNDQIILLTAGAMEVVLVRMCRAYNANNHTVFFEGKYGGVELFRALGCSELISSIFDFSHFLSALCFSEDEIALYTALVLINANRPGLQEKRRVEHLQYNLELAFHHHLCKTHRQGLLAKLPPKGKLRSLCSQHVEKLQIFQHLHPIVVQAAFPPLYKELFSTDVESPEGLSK
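Stable Schneider cell line, Gal4 DNA-binding domain fused to ROR gamma, UAS-luciferase. Cmpd 1 hr RT → CuSO4 700 uM final → 20 hr RT → luciferase reagent 10 min → luminescence.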
Gal4-VP16 FLuc = Gal4-VP16 reporter inhibition counter-screen. Drosophila S2 Gal4-VP16 UAS-luciferase, luminescence, 20 h. Potency, µM (titrated, usually from 53.6 µM), without a hit: at the top dose activity, negative = inhibition, hits mostly inhibitors. actives 3.5% (n = 310,000);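 note: Gal4-VP16 expression switched on by copper sulfate through the metallothionein promoter; nearly all actives have a fitted effect of over 50% in size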
Luc counter = Kinase-Glo luciferase inhibition (counter-screen). Q27757. Kinase-Glo luciferase, ATP luminescence, 8 min. Potency, µM (highest dose often 38.3 µM), without a hit: at the highest dose activity change, negative = inhibition, usual class: inhibitors. actives 0.28% (n = 200,000); note: nearly all actives have a fitted effect of over 60% in size
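Inhibition of Kinase-Glo luciferase light generation was assessed at 10 uM ATP in pH 7.2 imidazole buffer, with luminescence measured after eight minutes at ambient temperature.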
Starred values were filed as active, the others as inactive; ? = inconclusive; nt = no result shown; [ ] = dose if it differs, or a comment. Calls come from the whole dose curve; as a rule, active = well fitted curve in the direction sought with a large enough effect; inconclusive = small, poorly fitted or top-dose-only effect, or another doubt; inactive = no such curve, though single readings can be large; an effect the other way counts as inactive or inconclusive. % is set by controls: 0 for no effect and ±100 for the full control effect; potency is the fitted concentration of half-maximal effect.

SMILES	RORgamma inh	Gal4-VP16 FLuc	Luc counter
COc1ccc(-c2cc(=O)c3c(O)cc(O[C@H]4OC(COC5OC(C)C(O)C(O)[C@H]5O)C(O)C(O)C4O)cc3o2)cc1O (some centres undefined)	9%	-5%	-8%
CCc1ccc(CN(C(=O)COc2c(C)cccc2C)C2CCS(=O)(=O)C2)cc1 (centres undefined)	19%	-12%	nt
O=C(COc1ccc(S(=O)(=O)N2CCOCC2)cc1)NCc1ccccn1	2%	-3%	nt
CC(=O)C1(O)Cc2c(O)c3c(c(O)c2C(OC2CC(N)C(O)C(C)O2)C1)C(=O)c1c(O)cccc1C3=O (centres undefined)	11µM*	?	nt
CCc1nnc(NC(=O)c2nc(S(=O)(=O)Cc3ccccc3)ncc2Cl)s1	11µM*	8.9µM*	nt
O=C(NC1CCCCC1)C(=S)NCCc1ccccc1	20%	2%	2%
N#Cc1nc(NCCCCO)nc(Nc2ccccc2)n1	nt	6%	nt
Cc1cc(C)nc(NC(=O)Cc2ccc(Br)cc2)n1	22%	2%	-2%
O=C(CNC(=O)c1cccs1)N/N=C/c1c(F)cccc1Cl	17%	4%	nt
COc1ccccc1N1CCN(Cc2ccc(OC)c(OC)c2OC)CC1	12%	-4%	-3%
CC(C)N(Cc1ccccc1)C(=S)NCc1ccccc1	?	-4%	3%
O=CN1CCN(c2c([N+](=O)[O-])c(=O)oc3ccccc23)CC1	5%	9%	nt
COCC(=O)N(Cc1ccc(OC)cc1)Cc1nc2ccccc2c(=O)[nH]1	29%[0.365 µM]	nt	0%
COc1ccc(C2=CC(c3ccc(OC)c(OC)c3)NC(=S)N2)cc1 (centres undefined)	?	1%	-1%
S=C(NCCC1=CCCCC1)Nc1ccc(Cl)cc1	3.5µM*	?	1%
CCOC(=O)c1c(N)sc(C(=O)Nc2ccc3c(c2)OCO3)c1C	?	5.6µM*	4.5µM*
Cc1csc(NC(=O)c2cc([N+](=O)[O-])cc([N+](=O)[O-])c2)n1	?	2µM*	-6%
Cc1[nH]n(-c2cccc([N+](=O)[O-])c2)c(=O)c1-c1ccccc1	?	-4%	-1%
CN(N=Nc1cccc([N+](=O)[O-])c1)c1cccc([N+](=O)[O-])c1	8%	-2%	-1%
CC(C)CC(=O)Nc1cccc(C(C)O)c1 (centres undefined)	4%	11%	0%
C/C(=N\NC(=O)c1ccc(O)cc1)c1ccc(NC(=O)Cc2ccccc2)cc1	0%	?	nt
CCC/C=N/NC(=O)c1ccccc1O	10µM*	-81%	0%
Cc1ccc(C)c(C(C)NC(=O)c2ccncc2)c1 (centres undefined)	30%	-3%	nt
Cc1c(C(=O)N(C)C)c2cc(Cl)ccc2n1O	11%	-7%	1%
NCCC[C@@H](CC(=O)N[C@@H]1CCNC[C@H]1C(=O)N[C@H](CC(=O)N[C@@H](CCC(=O)O)CC(=O)O)Cc1ccccc1)NC(=O)C[C@H](CO)NC(=O)[C@@H]1CCCC[C@H]1N	10%	0%	-1%
SMILES	RORgamma inh	Gal4-VP16 FLuc	Luc counter
CC1=NN(c2ccccc2)C(=O)/C1=C/N(C)C	-16%	-9%	nt
COc1cccc([C@@H]2Oc3ccc(Br)cc3C[C@H]2OC(=O)NCCc2ccc(OC)c(OC)c2)c1	?	5%	-2%
Cn1c(SCC(=O)NNC(=O)Nc2ccccc2)nnc1-c1ccccc1	-6%	4%	nt
COc1ccccc1/C=N/NC(=O)CNC(=O)c1ccccc1	0%	5%	nt
C/C(=N\NC(=O)c1nnn(-c2nonc2N)c1-c1ccc(Cl)c(Cl)c1)c1ccncc1	4%	-1%	nt
O=C(N/N=C/c1ccc([N+](=O)[O-])cc1)c1cccc(N2CCCC2=O)c1	43%	-3%	nt
COc1ccccc1NC(=S)N(c1ccccc1)C(C)C	?	-5%	-1%
Cc1[nH]n(-c2ccccc2)c(=S)c1C=NCCCN=Cc1c(C)[nH]n(-c2ccccc2)c1=S	0.63µM*	1.8µM*	4%
COc1ccc(-c2oc3ccc(C)cc3c(=O)c2O)cc1OC	5µM*	?	2%
O=C(Nc1nnc(-c2ccco2)o1)c1cccc(Cl)c1	3.5µM*	2.8µM*	5%
CCOC(=O)c1ccc(NC(=O)c2nc[nH]c2C(=O)N(C)Cc2ccccc2)cc1	10µM*	?	nt
c1ccc(-c2noc(-c3ccno3)n2)nc1	23%	-1%	nt
Cc1ccc(-n2cc(CN3CCC(CO)(Cc4cccc(C(F)(F)F)c4)CC3)cn2)cc1	18µM*	?	nt
CCc1ccccc1NC(=O)NC1CCCCC1	-11%	3%	0%
O=C(/C=C/c1ccc(F)cc1)NC(=S)Nc1ccccc1	7.9µM*	10µM*	nt
CCOc1ccc(Cl)cc1S(=O)(=O)N1CCC(C(=O)NCC2CCCO2)CC1 (centres undefined)	1%	3%	nt
CC(C)Cc1ccc(C(C)C(=O)Nc2nccs2)cc1 (centres undefined)	13µM*	?	-5%
Cc1ccc(C)c(NC(=O)CCc2nnc3ccc(N4CCCCC4)nn23)c1	-11%	-2%	nt
CCC(=O)N1CCN(c2ccc(NC(=S)NC(=O)COc3ccccc3)cc2)CC1	?	13µM*	6%
CCc1nnc(NC(=O)c2ccc(S(=O)(=O)N3CCCC(C)C3)cc2)o1 (centres undefined)	0.22µM*	0.63µM*	nt
COc1ccc(CN2CCNC(=O)C2CC(=O)N(C)Cc2ccon2)c(F)c1 (centres undefined)	7%	1%	nt
O=C(NC(=S)NCC1CCCO1)c1ccccc1F (centres undefined)	?	2%	0%
O=C(N=C1SCC(=O)N1c1ccccc1Cl)c1ccccc1	-21%	5%	1%
NC(=S)N=Nc1c(O)n(CC(=O)Nc2ccccc2)c2ccccc12	?	-15%	nt
CCc1cc2c3c([nH]c2cc1S(=O)(=O)NCCCOC)CC(C)(C)CC3=O	36%	-6%	nt
SMILES	RORgamma inh	Gal4-VP16 FLuc	Luc counter
O=C(COC(=O)CCSc1ccc(Cl)cc1)NCc1ccco1	0%	4%	1%
CCc1ccc(/C(C)=N/NC(=O)c2ccccn2)cc1	?	-8%	-3%
O=C(CCC(=O)NC1CCCCC1)NCc1ccc(F)cc1	?	-3%	nt
O=c1[nH]c2[nH]c(=S)[nH]c(=S)c2[nH]1	nt	nt	-2%[7.66 µM]
CC1(C)CC(=O)C(C=Nc2cc(C(=O)c3ccccc3)ccc2N)=C(O)C1	7.9µM*	?	-1%
COC/C=C/C1=CC2=CC(=O)C(C)(OC(=O)c3ccc(Cl)nc3)C(=O)C2=CO1 (centres undefined)	15%	10%	0%
COc1ccc(/C=C(/NC(=O)c2ccc(C)cc2)C(=O)N2CCCC2)cc1OC	1%	3%	nt
COc1ccc(NC(=O)CN2CCN(c3ccccc3F)CC2)cc1	24%	-8%	-1%
NNc1ccc(Cl)nn1	10µM*	?	nt
O=C(Nc1ccon1)c1ccc2c(c1)OCO2	19%	7%[0.365 µM]	-9%
Cc1ccc(C)c(NC(=O)CN2C(=O)COc3ccc(S(=O)(=O)N4CCCC4)cc32)c1	-20%	1%	nt

Source: PubChem BioAssay
